Compound activity (PubChem)
In the library only some 4.4% were active in any assay of this set; here they are far more common.
TRHR PAM – qHTS for Small Molecule Agonists and Allosteric Enhancers of Human TRH Receptor: Primary Screen for Enhancers. AID 493056, 2011. 360,000 tested, 0.66% active. enhancement, % at 2 µM. TRHR cells, fluo-8 calcium fluorescence, EC20 TRH enhancement; in the data active = enhancement above about 30%; also: 0% is about no effect
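TRHR-expressing cells loaded with fluo-8 calcium dye were read kinetically (ex 480/em 530) during compound addition, then stimulated with an EC20 of TRH (10 nM final). Enhancement of the Gq-mediated intracellular calcium response was scored.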
USP1 inh – Inhibitors of USP1/UAF1: Primary Screen | 390,000 tested, 0.23% active | recombinant USP1/UAF1, Ub-Rhodamine cleavage fluorescence | Ubiquitin carboxyl-terminal hydrolase 1 (Homo sapiens), O94782 | Potency, µM (highest dose often 57.1 µM), for inactives: at the highest dose activity change, negative = inhibition, hits mostly inhibitors; active = well fitted inhibition curve with a large enough effect; inconclusive = small, poorly fitted or top-dose-only effect; inactive = no such curve, though single readings can be large or run the other way; also: potency is read from the fitted curve at half-maximal effect; % is scaled to controls: 0 for no effect and ±100 for the full control effect; nearly all actives have a fitted effect of over 60% in size
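USP1/UAF1 complex at 1 nM was preincubated with compound for 15 min at room temperature, then Ub-Rho substrate (150nM final) was added. Fluorescence (480/540 nm) was read kinetically, 6 reads every 60 seconds.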
D1 potentiator – Potentiators of Human D1 Dopamine Receptor: qHTS; HEK293 TREx D1 cells, calcium flux, dopamine EC20 potentiation; AID 504651, 2011; 360,000 tested, 0.036% active; potentiation, % at 10 µM; in the data active = potentiation above about 30%; also: 0% is about no effect
Target sequence (P21728 whole entry, looked up): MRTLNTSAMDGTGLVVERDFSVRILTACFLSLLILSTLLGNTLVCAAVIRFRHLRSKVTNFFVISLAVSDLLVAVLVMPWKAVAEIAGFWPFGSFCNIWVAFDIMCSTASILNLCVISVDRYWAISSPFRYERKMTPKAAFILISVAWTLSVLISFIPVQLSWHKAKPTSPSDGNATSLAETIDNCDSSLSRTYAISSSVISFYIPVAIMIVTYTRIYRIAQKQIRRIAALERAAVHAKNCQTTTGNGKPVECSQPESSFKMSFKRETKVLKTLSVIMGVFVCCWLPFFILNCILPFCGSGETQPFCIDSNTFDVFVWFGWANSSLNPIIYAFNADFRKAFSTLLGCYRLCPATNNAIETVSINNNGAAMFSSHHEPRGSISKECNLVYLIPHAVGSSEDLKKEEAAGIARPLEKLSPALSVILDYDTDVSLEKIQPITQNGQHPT
TRHR agonist – qHTS for Small Molecule Agonists and Allosteric Enhancers of Human TRH Receptor: Primary Screen for Agonists. Thyrotropin-releasing hormone receptor (Homo sapiens), P34981. activation, % at 2 µM. 360,000 tested, 0.18% active. TRHR cells, calcium flux fluo-8, FDSS agonist mode; also: 0% is about no effect
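TRHR-expressing cells loaded with fluo-8 calcium dye; 23 nL library compound pin-transferred, kinetic FDSS fluorescence (Ex 480/Em 530) recorded about 180 s for agonist-induced calcium release, before a 10 nM TRH EC20 addition for potentiator mode.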
D1 antagonist – Antagonist of Human D 1 Dopamine Receptor: qHTS; HEK293 TREx D1 cells, calcium flux, dopamine EC80; hits give low values; AID 504652, 2011; 360,000 tested, 3.2% active; activity change, negative = inhibition, % at 10 µM; in the data active = activity change below about -30%; also: % is scaled to controls: 0 for no effect and ±100 for the full control effect
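Inducible Hek293 Trex D1 cells (tetracycline, overnight, 30 C). Calcium dye 30–90 min RT. Antagonist mode: EC80 dopamine added after 180 s compound read.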
D1 ag – Allosteric Agonists of the Human D1 Dopamine Receptor: qHTS; activation, % at 2 µM; HEK293 T-REx D1 cells, calcium flux, agonist mode; 360,000 tested, 1% active; D(1A) dopamine receptor (Homo sapiens), P21728; AID 504660, 2011; also: 0% is about no effect
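Agonism was scored from calcium flux recorded over 180 s (1 read/s) after pintool compound addition, following a 10-cycle baseline. Cells were inducible force-coupled HEK293 TREx D1, plated overnight at 30 C and loaded with no-wash calcium dye.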
The depositor's hits bear a star; ? = inconclusive; . = not tested or not shown. Rule as the data show it, unless noted: active = activation above about 30%; inactive = the rest.

SMILES	TRHR PAM	USP1 inh	D1 potentiator	TRHR agonist	D1 antagonist	D1 ag
O=C(Nc1ccc(Br)c2cccnc12)c1cccc2ccccc12	6.9	-10.9%	3.5	0.0	-1.7	0.8
COc1ccc(C)cc1NC(=O)Cn1cc(S(=O)(=O)N2CCC(C)CC2)c2ccccc2c1=O	2.6	-32.3%	-1.6	0.3	-8.5	5.1
CSCCC(NS(=O)(=O)c1cccs1)C(=O)NCc1ccc(C)cc1 (centres undefined)	-3.6	-3.9%	-0.4	0.0	-10.1	-1.7
O=C(O)CCC(=O)N1CCN(c2nc3ccccc3s2)CC1	-1.2	-17.0%	1.8	0.0	-69.0*	-0.2
COc1ccc(OC)c(-n2c(=O)[nH]c3cc(C(=O)NCCc4ccc(OC)c(OC)c4)ccc3c2=O)c1	-0.3	-9.0%	-0.5	0.1	-7.1	-0.1
COc1ccc(/C(O)=C2\C(=O)C(=O)N(Cc3ccco3)C2c2cc(OC)ccc2OC)cc1 (centres undefined)	-1.9	-29.5%	1.4	0.0	-30.5*	1.0
CN1CCN(c2ccc(NC(=O)COc3ccc4ccccc4c3)cc2)CC1	3.1	-32.4%	-2.6	0.6	-38.9*	15.7
CCOC(=O)N1CCN(C(=O)CCn2c(=O)[nH]c3ccsc3c2=O)CC1	-5.0	-22.1%	-4.9	0.1	14.1	3.4
CCOC(=O)c1cccc(NC(=O)c2cc3sccc3n2C)c1	2.0	-24.7%	-7.5	-0.9	-31.8*	1.5
Cc1ccccc1OCC(=O)N/N=C/c1c(C)nn(-c2ccccc2)c1Cl	3.2	-10.0%	-15.4	-0.2	-54.8*	0.5
CC1(CCc2ccc3c(c2)OCO3)NCCc2c1[nH]c1ccccc21 (centres undefined)	-7.1	-17.5%	-4.5	2.4	-37.8*	127.8*
COc1ccccc1N/C(N)=N/c1nc(C)cc(C)n1	0.3	-23.2%	-12.7	-0.2	-33.7*	3.0
Cc1ccc(C)c(N2CCN(CCCNC(=O)c3cnn(-c4ccccc4Cl)c3C3CCN(C(=O)OC(C)(C)C)CC3)CC2)c1	13.4	-19.7%	0.0	0.4	12.5	7.1
CCCOc1ccc(NC(=O)CC2C(=O)N(CC)C(=S)N2CCCN2CCN(Cc3ccccc3)CC2)cc1 (centres undefined)	2.8	?	-6.7	0.4	-33.9*	13.2
COc1cc(C2CC(=O)Oc3c(C(CCN4CCN(c5ccccc5)CC4)c4ccc(N(C)C)cc4)c(OC)cc(OC)c32)cc(OC)c1OC (centres undefined)	10.9	-21.4%	-1.4	0.2	-37.6*	3.2
COC(=O)c1[nH]c2cccc(OC)c2c1NC(=O)CCN1CCN(c2ccccc2OC)CC1	-1.3	-7.9%	-10.8	0.3	-39.0*	0.2
Cc1ccc(NC(=O)Cn2cc(S(=O)(=O)N3CCN(c4ccccc4F)CC3)c3ccccc3c2=O)cc1F	1.0	?	2.5	0.9	10.4	5.1
O=C(Nc1nc(-c2cc(F)ccc2F)cs1)c1cccc(N2C(=O)CCC2=O)c1	-13.6	-5.2%	-4.8	0.4	-32.4*	9.4
COc1cccc(NC(=O)c2nnn(Cc3cccc(C(F)(F)F)c3)c2N)c1	13.8	-0.7%	-4.1	-0.8	-7.1	62.9*
CCCCN(C)CCNC(=O)c1ccc2c(c1)NC(=O)CN2	-4.0	?	-2.6	0.2	-8.5	-0.7
CCOC(=O)c1c(CSc2ccccc2)n(C)c2cc(Br)c(OCC(O)CNC(CO)(CO)CO)cc12 (centres undefined)	2.7	?	-4.2	0.0	-46.5*	2.1
CSCCC(NS(=O)(=O)c1cccs1)C(=O)Nc1ccc(C)c(Cl)c1 (centres undefined)	-3.6	-21.7%	-4.1	-1.2	-38.8*	6.2
CC1CCCC(C)N1C(=O)CSc1nnnn1-c1cccc2c1CCCC2 (centres undefined)	-6.4	-21.5%	-2.1	0.4	-6.8	22.8
C=CCNc1nc2c(c(=O)n(C)c(=O)n2C)n1Cc1ccc(F)cc1	-5.1	-8.6%	-5.8	-0.9	1.9	4.9
O=C(N/N=C/c1ccc(OC(F)F)cc1)c1cc[n+]([O-])cc1	33.7*	-1.7%	-0.5	1.0	-18.0	3.0
SMILES	TRHR PAM	USP1 inh	D1 potentiator	TRHR agonist	D1 antagonist	D1 ag
COC(=O)CCn1c(C)cc(C(=O)COc2ccccc2C(N)=O)c1C	23.0	-4.3%	-8.0	0.5	-55.9*	19.4
O=C(/C=C/c1ccc(F)cc1)NC(=S)N1CCOCC1	37.2*	-16.5%	-2.6	-0.5	-16.9	2.3
CN1CCN(c2ccc(NC(=O)c3ccc(Br)o3)cc2)CC1	-14.1	-19.1%	-10.1	0.3	-41.3*	3.9
CCOCCn1c(SCc2ccc(F)cc2)nc2c1c(=O)[nH]c(=O)n2C	-4.4	-15.2%	-1.6	-0.6	1.6	0.3
CCN(CCNC(=O)C1CCN(Cc2nc(-c3ccc(Cl)cc3)oc2C)CC1)c1ccccc1	-10.5	-17.9%	-7.0	1.4	-44.8*	48.2*
CC1=C(C(=O)N2CCN(c3cccc(Cl)c3)CC2)C2(CCCCC2)OC1=O	1.0	-12.4%	-0.9	0.4	1.7	0.3
O=C(Nc1ccc(F)cc1)c1cccn1-c1nnc(N2CCCCC2)s1	9.0	5.3%	-1.2	0.0	-8.8	7.2
O=C(NCc1ccc(Cl)cc1Cl)c1cccc(N2CCCS2(=O)=O)c1	-0.9	-14.4%	0.5	-0.2	0.9	7.8
O=[N+]([O-])c1cc(-c2nc(-c3ccccc3)no2)ccc1NCCc1ccccc1	11.3	-29.6%	-3.0	0.2	-2.2	-0.7
Cc1ccc(-n2ncc3c(NCCCn4ccnc4)ncnc32)cc1	30.9*	-17.2%	-1.0	-0.3	-12.6	-3.2
O=C(CNC(=O)c1ccc2ccccc2c1)OC(C(=O)Nc1cc(C(F)(F)F)ccc1Cl)c1ccccc1 (centres undefined)	-10.7	.	4.1	2.6	23.8	5.0
CC(=O)c1ccc(N2CCN(C(=O)c3ccco3)CC2)c(F)c1	6.6	-15.1%	-1.8	0.1	3.3	20.0
CC(Sc1nncn1C)C(=O)Nc1ccc(N2CCCCC2)cc1 (centres undefined)	1.9	-16.5%	0.3	0.0	-35.2*	1.6
CCN(CC)S(=O)(=O)c1ccc2c(c1)N(CC(=O)N1CCN(c3cccc(OC)c3)CC1)C(=O)CO2	-4.3	-13.9%	-4.3	0.2	-11.0	0.0
Cc1c(C(=O)NCCc2ccc(Cl)cc2)sc2nc3n(c(=O)c12)CCC3	1.2	-8.3%	-5.5	-0.3	10.9	1.1
